TDP1 cell noCPT: qHTS for Inhibitors of human tyrosyl-DNA phosphodiesterase 1 (TDP1): qHTS in cells in absence of CPT. DT40 Tdp1-/- hTDP1 cells, no CPT, ATP luminescence, 48 h. Potency, µM (highest dose often 46.2 µM), most hits filed as inhibitors. actives 15% (n = 420,000). AID 686978, 2013; also: nearly all actives have a fitted effect of over 55% in size
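Luminescent ATP content (CellTiter-Glo) served as the growth readout. Knockout chicken DT40 cells expressing human TDP1 were exposed to compounds without camptothecin for a minimum 48 hr at 37 °C.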
TDP1 cell CPT: qHTS for Inhibitors of human tyrosyl-DNA phosphodiesterase 1 (TDP1): qHTS in cells in presence of CPT; chicken DT40 Tdp1-/-;hTDP1 cells + 20 nM CPT, ATP luminescence, 48 h; actives 12% (n = 420,000); Potency, µM (titrated, usually from 46.2 µM), most hits filed as inhibitors; also: nearly all actives have a fitted effect of over 55% in size
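Cell growth measured by CellTiter-Glo luminescence after a minimum 48 h, 37 C compound exposure with 20 nM CPT in Tdp1-knockout DT40 cells stably expressing hTDP1, seeded 400/well; qHTS titration format.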
ClpP mod: qHTS Assay for Activators of ClpP; purified B. subtilis ClpP, FRET peptide cleavage, 20 min; AID 651965, 2013; Potency, µM (doses to about 57.5 µM); actives 1.9% (n = 340,000); active = well fitted falling curve with a large enough effect; inconclusive = small, poorly fitted or top-dose-only effect; inactive = no such curve, though single readings can be large or run the other way; also: the source files actives as falling curves though it sought activators and does not explain the sign; nearly all actives have a fitted effect of over 65% in size
Target sequence (P80244 whole entry, looked up): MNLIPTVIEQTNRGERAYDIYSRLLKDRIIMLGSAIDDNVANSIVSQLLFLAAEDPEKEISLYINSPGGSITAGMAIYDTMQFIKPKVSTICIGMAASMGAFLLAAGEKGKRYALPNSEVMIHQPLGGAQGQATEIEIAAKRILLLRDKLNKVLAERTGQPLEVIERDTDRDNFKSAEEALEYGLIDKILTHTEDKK
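ClpP 10 microg/mL final, pH 8 Tris/KCl buffer with BSA, glycerol, Tween-20; compound pinned in; FRET-FV substrate; RT 20 min; Ex320/Em430; ΔFRET vs ADEP 5.8 microM, DMSO, no enzyme.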
TDP1 inh: qHTS Assay for Inhibitors of Tyrosyl-DNA Phosphodiesterase (TDP1); Potency, µM (highest dose often 130 µM), hits mostly inhibitors; actives 0.28% (n = 350,000); AID 485290, 2010; recombinant TDP1, AlphaScreen DNA substrate cleavage; also: nearly all actives have a fitted effect of over 40% in size
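Compounds were preincubated with Tdp1 (1 nM final) for 15 min at room temperature before substrate (15 nM final) started a 5 min reaction; beads (10 ug/ml final) were then added for 10 min before AlphaScreen detection.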
Each line names hits and unclear results; the compound was inactive in the other large screens. Rows were chosen to be rich in hits. Some 17% of all compounds tested hit in one or more screens of this group. Unless noted, calls follow the shape of the dose curve; as a rule, active = well fitted curve in the direction sought with a large enough effect; inconclusive = small, poorly fitted or top-dose-only effect, or another doubt; inactive = no such curve, though single readings can be large; an effect the other way counts as inactive or inconclusive.

CCOc1ccc(-n2cc(-c3ccccc3)c3c(NCc4ccccc4)ncnc32)cc1	TDP1 cell noCPT inconclusive, TDP1 cell CPT inconclusive
CC(C)(C)OC(=O)NCc1ccc(NC(=O)c2nc[nH]c2C(=O)NCCCNC(=O)c2[nH]cnc2C(=O)Nc2ccc(CNC(=O)OC(C)(C)C)cc2)cc1	TDP1 cell noCPT 25.9µM, TDP1 cell CPT 13µM
Cc1cccc(C(=O)Oc2c(Sc3ccccc3)c(C)nn2C(C)(C)C)c1	TDP1 cell noCPT 23µM, TDP1 cell CPT inconclusive (no result: TDP1 inh)
COCCN1C[C@@H](CO)O[C@@H](n2cnc3c(NCc4ccco4)ncnc32)C1	none (no result: TDP1 inh)
CN1CCN(C(=O)c2ccc(-n3cccc3)cc2)CC1	none
CCNc1ncc2nc(-c3ccc(F)cc3)c(=O)n(C[C@H]3CCCO3)c2n1	none (no result: ClpP mod, TDP1 inh)
CC(=O)OC1CCC2(C)C(CCC3(C)C2C(=O)C=C2C4CC(C)(C(=O)OCCN5CCCCC5)CCC4(C)CCC23C)C1(C)C (stereo unspecified)	none (no result: ClpP mod)
Cc1ccc(-c2nc3ccc(C)cn3c2Cc2cccc(F)c2)cc1	TDP1 cell noCPT inconclusive, TDP1 cell CPT inconclusive (no result: TDP1 inh)
CC(CNC(=O)C1CCCN(S(=O)(=O)N2CCOCC2)C1)c1ccccc1 (stereo unspecified)	none
Nc1nc2c(ncn2C2C[C@H](O)[C@@H](CO)O2)c(=O)[nH]1 (stereo partly specified)	TDP1 cell noCPT 6.5µM, TDP1 cell CPT 10µM (no result: TDP1 inh)
COCCCn1cnc2c(c1=O)c1nc3ccccc3nc1n2CCc1ccccc1	TDP1 cell noCPT 18µM, TDP1 cell CPT inconclusive
Cc1ccc(S(=O)c2ccc(NC(=O)C3CC3)cc2C#N)cc1 (stereo unspecified)	TDP1 cell noCPT 23µM, TDP1 cell CPT 18µM (no result: ClpP mod)
CCC(c1nnnn1C(C)(C)CC)N(CCCO)Cc1cc2cccc(C)c2[nH]c1=O (stereo unspecified)	none
COc1ccc(NC(=S)N2CCCN(Cc3cccc(Cl)c3)C2)cc1	TDP1 cell noCPT 16µM, TDP1 cell CPT inconclusive (no result: ClpP mod)
COc1ccc(N2CC(C(=O)Nc3c4c(nn3-c3ccccc3)CS(=O)(=O)C4)CC2=O)cc1 (stereo unspecified)	none
CSc1nnc(-c2sccc2OCc2ccc(C)cc2)n1C	TDP1 cell noCPT inconclusive, TDP1 cell CPT inconclusive
CC(C)(C)c1cc2ncnc(N3CCCCC3)c2s1	TDP1 cell noCPT 29.1µM, TDP1 cell CPT 13µM (no result: TDP1 inh)
CC(C)C1COS(=O)(=O)NC1CC(=O)SC(C)(C)C (stereo unspecified)	TDP1 cell noCPT inconclusive, TDP1 cell CPT inconclusive (no result: TDP1 inh)
OCC(O)CNC(=S)NC1CCCCC1 (stereo unspecified)	none (no result: ClpP mod)
CCOc1ccc(C(C(=O)NC2CCCCC2)N(C(=O)Cc2cccs2)c2ccc(-n3cnnn3)c(OC)c2)cc1 (stereo unspecified)	TDP1 cell noCPT 23µM, TDP1 cell CPT inconclusive
Cc1noc(C)c1-c1ccc(C(=O)NCc2cccc(Cl)c2)c2occc12	TDP1 cell noCPT inconclusive, TDP1 cell CPT inconclusive (no result: TDP1 inh)
Cn1nc2c3cc(F)ccc3n(Cc3ccc(F)cc3)cc-2c1=O	TDP1 cell noCPT inconclusive (no result: ClpP mod, TDP1 inh)
CCOC(=O)c1[nH]c2ccccc2c1NC(=O)c1ccc(OC(C)C)cc1	TDP1 cell noCPT inconclusive, TDP1 cell CPT inconclusive
CCC(CC)c1nnc(NC(=O)c2ccc3ccccc3n2)s1	TDP1 cell noCPT 11.2µM, TDP1 cell CPT inconclusive
CCN(CC)c1ccc2nc3c(=O)n(C)c(=O)n(C)c3nc2c1	TDP1 cell noCPT inconclusive, TDP1 cell CPT inconclusive
CC1Cc2cc(S(=O)(=O)NCc3ccccc3Cl)ccc2N1C(=O)C1CCC1 (stereo unspecified)	TDP1 cell noCPT 7.31µM, TDP1 cell CPT 14.6µM
Cc1ccc2cc(CN(CCO)Cc3nnnn3Cc3ccc(F)cc3)c(=O)[nH]c2c1	TDP1 cell noCPT inconclusive, TDP1 cell CPT inconclusive
CCOC(=O)c1ccc(N2CCN(c3cc(C)ccc3C)CC2)c(N)c1	TDP1 cell noCPT 16µM, TDP1 cell CPT 15µM (no result: ClpP mod, TDP1 inh)
CCC(NC(=O)c1cc(COc2cc(C)c(Cl)c(C)c2)on1)c1ccncc1 (stereo unspecified)	TDP1 cell noCPT 21µM, TDP1 cell CPT inconclusive
CC1CN(C(=O)c2ccc(-c3cccc(C(F)(F)F)c3)o2)CC(C)O1 (stereo unspecified)	TDP1 cell noCPT 13µM, TDP1 cell CPT inconclusive
COc1cc2nc(NCc3ccc(C)cc3)n3nc(-c4ccccc4)nc3c2cc1OC	TDP1 cell noCPT inconclusive
Cc1ccc(NC(=O)CCNS(=O)(=O)c2ccc3[nH]c(=O)oc3c2)cc1C	none
Cc1nc2ccccc2c(=O)n1C1CCCCCC1	TDP1 cell noCPT inconclusive, TDP1 cell CPT inconclusive, ClpP mod 25µM
CC(C#N)(NC(=O)CN1CCN(S(=O)(=O)c2cccc(F)c2)CC1)C1CC1 (stereo unspecified)	none (no result: TDP1 inh)
Cc1ccc(-c2cc(NC(=O)COc3c(C)cc(C)cc3C)on2)cc1	none
COCC(C)N1C(=O)Cc2c1nc(N)c1c(N)nc(N3CCN(c4ccccc4F)CC3)c(C#N)c21 (stereo unspecified)	TDP1 cell noCPT 26µM, TDP1 cell CPT inconclusive (no result: ClpP mod)
Cc1cc(N=NC(=O)c2ccccc2O)c2ccccc2c1O	TDP1 cell noCPT 18.4µM, TDP1 cell CPT 16.4µM
CCCCC(=O)NC(=S)Nc1cccc(NC(=O)c2ccco2)c1	ClpP mod 25µM
Cc1ccc2oc(-c3ccccc3)nc2c1	ClpP mod 14.1µM
COc1ccc(C2/C=C\CN3CCC[C@H]3C(=O)N2Cc2ccc(F)cc2)cc1 (stereo partly specified)	TDP1 cell noCPT 23µM, TDP1 cell CPT inconclusive
O=C(COc1ccc(S(=O)(=O)NC2CCCCC2)cc1)N1CCN(c2cccc(Cl)c2)CC1	TDP1 cell noCPT 16µM, TDP1 cell CPT inconclusive
C[C@]12C=CC(=O)N[C@@H]1CC[C@@H]1C2CC[C@]2(C)C(C(=O)Nc3cc(C(F)(F)F)ccc3C(F)(F)F)CC[C@@H]12 (stereo partly specified)	none (no result: TDP1 cell noCPT, TDP1 cell CPT, ClpP mod)
CCOCCc1nn2c(=O)cc(COC(=O)c3ccc(NC(=O)C(C)(C)C)cc3)nc2s1	TDP1 cell noCPT 13µM, TDP1 cell CPT 16µM
Cc1cc(CNC(=O)COc2ccc(F)cc2F)c2ccccc2n1	TDP1 cell noCPT inconclusive, TDP1 cell CPT inconclusive (no result: ClpP mod)
Cc1ccc(-c2csc3ncnc(Sc4nnnn4-c4ccccc4)c23)cc1	TDP1 cell noCPT 5.62µM, TDP1 cell CPT 7.08µM (no result: TDP1 inh)
CCCCNC(=O)C1(C)CCN1C(=O)c1oc2ccccc2c1C (stereo unspecified)	TDP1 cell noCPT inconclusive, TDP1 cell CPT inconclusive (no result: TDP1 inh)
CCc1cc(=O)oc2cc3occ(-c4ccc(OC)c(F)c4)c3cc12	TDP1 cell noCPT 2.1µM, TDP1 cell CPT 4.6µM, ClpP mod inconclusive
COc1cc2c(cc1OC)CN(C(=O)CCC(=O)c1ccc(F)cc1)CC2	TDP1 cell noCPT 12µM, TDP1 cell CPT 18µM

Compound activity as filed in PubChem.
